Among all 370,000 compounds or so, about 3,800 (1%) were called active. The sample holds actives, similar compounds and a random draw of the others, so the mix is not that of the screen. No stated cut-off is given here; in the data, active means activation above about 7.8%; inactive means the rest.
Assay: SMARCA2 (BRM) function activators, primary screen, cell-based, luminescence, high throughput (AID 652017);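 further: 0% = vehicle wells and 100% = reference activator wells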
Conditions: MG213 cells, MMTV-luciferase reporter, dexamethasone, overnight; at 9.1 µM; active compounds read high

Row | Compound | activation
1 | COC(=O)C1CN(CC(C)C)CCS(=O)(=O)N1Cc1ccc(C)cc1 (stereo not drawn) | -1.21% (inactive)
2 | CCOC(=O)[C@]12CCCCC/C=C\1N(Cc1ccc(OC)cc1)C(=O)[C@H]2CC(=O)NCCCN1CCCC1=O | -2.38% (inactive)
3 | COc1ccc(C(=O)Nc2sc(C)c(C)c2CN2CCOCC2)cc1 | 8.14% (active)
4 | N#Cc1cccc(NC(=O)COC(=O)c2ccccc2C(=O)c2ccc(Cl)c([N+](=O)[O-])c2)c1 | 6.3% (inactive)
5 | Cc1ccc(S(=O)(=O)N2C[C@@H]3CCCC[C@@H]3[C@@H](C)[C@H]2c2cn(Cc3ccccc3)c3ccc(F)cc23)cc1 | -2.92% (inactive)
6 | Cc1noc(C)c1/C=N/Nc1ccc2ccccc2n1 | 9.44% (active)
7 | CCCCn1c(SCC(=O)NCC2CCCO2)nc2ccc(N3CCOCC3)cc2c1=O (stereo not drawn) | -3.78% (inactive)
8 | CCCn1nc(C(=O)Nc2ccc3nc(C)sc3c2)c2ccccc2c1=O | 11.4% (active)
9 | CCOC(=O)c1csc(NC(=O)C2CCCN(S(=O)(=O)c3ccc(Cl)s3)C2)n1 (stereo not drawn) | -3.75% (inactive)
10 | O=C(CNC(=O)c1cc2c(s1)CCC2)Nc1ccccc1Br | 3.62% (inactive)
11 | CN(C(=O)CC1C(=O)NCCN1Cc1ccc2ccccc2c1)C1CCOCC1 (stereo not drawn) | -1.84% (inactive)
12 | CC(C)(C)OC(=O)NCCc1ccccc1/C=C/S(=O)(=O)NCc1ccc(F)cc1 | -3.29% (inactive)
13 | O=C(c1ccncc1)N1CC[C@H]2[C@H](CCCN2Cc2ccc(F)cc2)C1 | 0.1% (inactive)
14 | O=C(OC12CC3CC(CC(C3)C1)C2)c1ccc(NCc2cc(O)ccc2O)cc1 | -10.6% (inactive)
15 | C#CCNC(=O)C[C@H]1C[C@@]2(C(=O)OC)C(=C[C@H](C(C)C)O[C@@H]2C2CC2)N(Cc2ccco2)C1=O | -5.88% (inactive)
16 | O=C1Nc2ccccc2-n2nnnc2C1N1CCN(c2cccc(C(F)(F)F)n2)CC1 (stereo not drawn) | 3.09% (inactive)
17 | Cc1ccc(-n2c(SCC(=O)Nc3ccc(S(=O)(=O)Nc4nccs4)cc3)nnc2-c2cccnc2)cc1 | -5.55% (inactive)
18 | C=C(C)C1CC23C(=O)C4(C(=O)c5ccccc5)C[C@@]5(C)CCC(CC2C1(C)C)(C4=O)C35OC (stereo partly drawn) | -5.25% (inactive)
19 | Cn1c(Cc2cccs2)nnc1SCC(=O)Nc1ccccc1 | 4.18% (inactive)
20 | Cc1cc(Br)cn2c(Cc3ccccc3C(F)(F)F)c(-c3ccc(C#N)cc3)nc12 | -1.52% (inactive)
21 | O=C(O)c1ccccc1-c1ccccc1C(=O)NCCc1ccccc1 | 1.35% (inactive)
22 | Oc1cccc2ccc(/C=C/c3ccc(Br)s3)nc12 | 10.9% (active)
23 | CCc1ccccc1N1CN(Cc2ccco2)CNC1=S | -4.87% (inactive)
24 | C=CCOc1ccc(Cl)cc1CNCCCN1CCOCC1 | -1.83% (inactive)
25 | O=C(NCC1COc2ccccc2O1)c1ccc(NC(=O)c2cc(F)ccc2F)cc1 (stereo not drawn) | -5.67% (inactive)
26 | CC1=NNC(=O)C1CC(=O)N/N=C/c1ccncc1 (stereo not drawn) | -3.81% (inactive)
27 | Cc1c(C(=O)Nc2cccc(-c3nnc4n3CCCCC4)c2)oc2ccccc12 | -1.34% (inactive)

Row | Compound | activation
28 | O=C(Cc1ccc([N+](=O)[O-])cc1)NCCc1ccc2c(c1)OCO2 | 4.55% (inactive)
29 | CCC(C)N(C)C1CCN(C(=S)Nc2ccc(OC)cc2)CC1 (stereo not drawn) | 8.91% (active)
30 | CCOC(=O)c1cnc2sccn2c1=O | -1.74% (inactive)
31 | CCCCNC(=O)C[C@@H]1C(=O)N(CCc2ccc(Cl)cc2)C2=CCCC[C@]21C(=O)OCC | -0.47% (inactive)
32 | O=C(NCCc1ccco1)c1ccc(OCc2cn3ccccc3n2)cc1 | 6.76% (inactive)
33 | CCc1cc(C(c2ccccc2OC)N2CCOCC2)c(NC(=O)c2ccccc2)s1 (stereo not drawn) | -0.4% (inactive)
34 | CCCCn1nnnc1C(c1cc2ccccc2o1)N(C)Cc1ccc(Cl)c(Cl)c1 (stereo not drawn) | 8.8% (active)
35 | COc1ccc(/C=C2\CC3(OC(C)=O)CCCN2C3)cc1 (stereo not drawn) | -1.45% (inactive)
36 | O=S1(=O)c2c(NCc3ccco3)cccc2Oc2ccccc2CN1Cc1cn(Cc2cccc(C(F)(F)F)c2)nn1 | -3.67% (inactive)
37 | CCOC(=O)C1(Cc2ccccc2)CCN(Cc2cn(C(C)=O)c3ccccc23)CC1 | -3.37% (inactive)
38 | CNC(=O)CN1C(=O)NC(c2ccccc2)(c2ccccc2)C1=O | -2.01% (inactive)
39 | CC(NC(=S)Nc1ccc(OC(F)F)cc1)c1ccc(F)cc1 (stereo not drawn) | -2.75% (inactive)
40 | COc1ccc(-n2c(SCC(=O)Nc3ccc4c(c3)OCCO4)nnc2-c2ccc(Cl)cc2)cc1 | -0.28% (inactive)
41 | COC(=O)C[C@@H]1CC[C@H]2[C@@H](COc3ccc(NS(=O)(=O)CC(F)(F)F)cc3C(=O)N2C)O1 | -3.47% (inactive)
42 | COc1cccc(C(=O)Nc2nnc(S(=O)(=O)N3CCOCC3)s2)c1 | -2.26% (inactive)
43 | C=CCOC/C=C/C#CCN(CC=C)Cc1ccc(OC)cc1OC | 7.87% (active)
44 | COc1cccc(CSc2nnc(-c3cccnc3)n2Cc2ccccc2)c1 | -3.94% (inactive)
45 | O=C1CC[C@@H](COc2ccc3[nH]cc(-c4ccccc4)c3c2-c2ccccc2)N1 | -2.62% (inactive)
46 | N#CCC[C@H]1CC[C@]2(CCCN(Cc3ccc(Cl)cc3)C2)O1 | -3.04% (inactive)
47 | O=C(O)c1ccc(COc2c(F)c(F)cc(F)c2F)o1 | 8.75% (active)
48 | C=C(C)C#CC(Cc1ccccc1)N(CC1CC1)/C(N)=N/C(=O)OCc1ccccc1 (stereo not drawn) | -1.63% (inactive)
49 | CCOC(=O)[C@@]12CN(C(=O)OC(C)(C)C)CC=C1N(Cc1ccc(OC)cc1)C(=O)[C@H]2CC(=O)NCc1ccc(OC)c(OC)c1 | -2.13% (inactive)
50 | Cc1ccc(S(=O)(=O)NC(C)C(=O)NCc2ccc(Cl)cc2)cc1 (stereo not drawn) | 8.48% (active)
51 | COc1ccc(N2CCN(CCNS(=O)(=O)c3ccc([N+](=O)[O-])cc3)CC2)cc1 | -3.04% (inactive)
52 | COCCNC(=O)c1ccccc1-c1nc(-c2ccccc2Cl)no1 | 3.36% (inactive)
53 | CC1CCN(CC(=O)c2c[nH]c3ccccc23)CC1 | 4.35% (inactive)
